Rows were chosen to be rich in hits. Some 2.4% of all compounds tested hit in one or more screens of this group.
D2 PAM-1 = Beta-Arrestin HTS for Positive Allosteric Modulators of the Human D2 Dopamine Receptor: Potentiators; DiscoveRx D2 beta-arrestin cells, luminescence, 90 min; 100% = 57 uM dopamine signal; D(2) dopamine receptor (Homo sapiens), P14416; 0.23% of 360,000 active; AID 624464, 2012; potentiation, % (no concentration beside the values); in the data active means potentiation above about 50%
Target sequence (P14416 whole entry, looked up): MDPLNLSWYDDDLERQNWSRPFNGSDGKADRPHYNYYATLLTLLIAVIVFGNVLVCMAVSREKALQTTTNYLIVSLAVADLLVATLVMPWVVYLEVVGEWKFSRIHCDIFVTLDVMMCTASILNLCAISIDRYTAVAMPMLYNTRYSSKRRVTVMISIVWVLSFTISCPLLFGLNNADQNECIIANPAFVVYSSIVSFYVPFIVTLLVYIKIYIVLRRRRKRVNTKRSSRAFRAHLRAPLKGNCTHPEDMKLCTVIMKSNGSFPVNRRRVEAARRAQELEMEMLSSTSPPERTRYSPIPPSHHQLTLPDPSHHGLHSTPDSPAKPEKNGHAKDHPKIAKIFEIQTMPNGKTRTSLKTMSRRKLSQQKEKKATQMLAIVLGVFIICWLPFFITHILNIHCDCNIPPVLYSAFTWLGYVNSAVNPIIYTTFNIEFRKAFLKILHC
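PathHunter beta-arrestin assay in DiscoveRx D2 cells. Compounds were added with an EC20 of dopamine (50 nM final) for 90 min at 37 deg C. Luminescence was read 1 h after detection reagent, with 57 uM dopamine as the EC100 control.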
D2 antag = HTS Assay for Allosteric Antagonists of the Human D2 Dopamine Receptor: Primary Screen for Antagonists. inhibition, % at 10 µM. HEK293 TREx D2 cells, calcium flux, dopamine EC80. AID 485344, 2010. 2% of 340,000 active; in the data active means inhibition above about 30%; inactive means below that, where a call was filed; further: 0% is about no effect
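Tetracycline-induced HEK293 T-REx cells expressing D2 force-coupled to calcium signalling were dye-loaded, exposed to compound for 180 s, then challenged with an EC80 of dopamine; calcium flux was followed kinetically for a further 180 s.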
D2 ag-1 = Beta-Arrestin HTS for Positive Allosteric Modulators of the Human D2 Dopamine Receptor: Agonists; 0.084% of 360,000 active; DiscoveRx PathHunter D2 beta-arrestin, luminescence, 90 min; 100% = 57 uM dopamine signal; activation, % (no concentration beside the values); D(2) dopamine receptor (Homo sapiens), P14416; in the data active means activation above about 40%
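Agonist mode: compounds alone added to overnight-plated D2 PathHunter cells for 90 min at 37 C, with 57 uM final dopamine (EC100) defining full response. Beta-arrestin recruitment detected by chemiluminescent reagent, read after 1 h at ambient temperature.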
D2 ag-2 = HTS Assay for Allosteric Agonists of the Human D2 Dopamine Receptor: Primary Screen for Agonists; D(2) dopamine receptor (Homo sapiens), P14416; HEK293 T-REx D2 cells, calcium flux agonist mode; activation, % at 2 µM; 0.53% of 340,000 active;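 active means activation over 3 SD above normal in the single-dose calcium agonist read, cut at about 30% in these data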; further: 0% is about no effect
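In this primary screen, compounds producing a positive calcium signal within 180 s of addition to tetracycline-induced, force-coupled HEK293 Trex D2 cells are flagged; cells are dye-loaded with a no-wash calcium kit beforehand.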
D2 PAM-2 = HTS Assay for Positive Allosteric Modulators of the Human D2 Dopamine Receptor: Primary Screen for Potentiators. D(2) dopamine receptor (Homo sapiens), P14416. HEK293 T-REx D2, calcium flux, EC20 dopamine potentiation. potentiation, % at 10 µM. 0.34% of 340,000 active. AID 485347, 2010;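 active means potentiation over 3 SD above the plate norm, cut at about 30% in these data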; further: 0% is about no effect
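Potentiation of an EC20 dopamine calcium response measured kinetically over 180 s, after a preceding 180 s compound-only read flagging agonists. Cells: inducible Hek293 Trex D2 line, 4000/well, cultured overnight at 30 C before dye loading.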
* = called active by the depositor; · = no result shown; ! = not active in a repeat.

SMILES | D2 PAM-1 | D2 antag | D2 ag-1 | D2 ag-2 | D2 PAM-2
Cc1cc(N2CCN(C(c3ccccc3)c3ccc(Cl)cc3)CC2)n2ncnc2n1 (stereo unspecified) | -4 | 31* | -4 | 0 | 8
CCN(CC(=O)Nc1cc(Cl)ccc1C)C(=O)c1ccc2c(=O)n3c(nc2c1)CCC3 | -34 | · | -2 | · | ·
CCc1ccc(C(=O)NN(C(=O)c2ccc(CC)cc2)C(C)(C)C)cc1 | -16 | 0 | -2 | -1 | 2
CC(C)CN(C(=O)c1cccc(Cl)c1)c1c(N)n(Cc2ccccc2)c(=O)[nH]c1=O | 0 | -12 | 8 | 0 | -7
O=C(N/N=C/c1ccco1)c1cc(-c2ccccc2)nc2ccccc12 | -35 | 37* | -3 | 0 | -20
COc1ccc(C(CNC(=O)C(CCSC)NC(=O)c2ccccc2Cl)N2CCCCC2)cc1 (stereo unspecified) | -17 | 41* | -3 | 1 | -5
Cc1ccc(CNC(=O)c2cc3sc(Cl)cc3n2C)cc1 | · | · | · | · | -6
CCC1CCCCN1C(=O)COc1ccccc1NC(C)=O (stereo unspecified) | -13 | -4 | 0 | -1 | 32*
Cc1ccc2c(COC(=O)C3CC(=O)N(c4ccc5c(c4)OCCO5)C3)cc(=O)oc2c1 (stereo unspecified) | 0 | · | -2 | · | ·
OC(COc1ccccc1)CN1CCC(Cc2ccccc2)CC1 (stereo unspecified) | -36 | 74* | -1 | 1 | -26
CC1=CC2=NC(=O)/C(=C/c3coc4ccc(Cl)cc4c3=O)C(=N)N2O1 | 0 | 3 | 1 | 64* | -4
CCOC(=O)c1[nH]c(C)c(C(=O)N2CCOCC2)c1C | -1 | 3 | 0 | 1 | 3
CCOC(=O)CNC(=S)N(Cc1ccccc1)Cc1cccnc1 | -5 | 2 | -3 | 1 | ·
CC(SCc1cc(=O)n2c([nH]c3ccccc32)c1C#N)C(=O)O (stereo unspecified) | -8 | 2 | 0 | 1 | -3
O=C1c2ccccc2C(Nc2ccc(S(=O)(=O)N3CCCCCC3)cc2)N1c1ccccn1 (stereo unspecified) | -7 | 20 | -3 | -1 | -9
CCNC(=O)c1ccccc1SCC(=O)Nc1ccc(F)cc1 | -7 | 23 | -3 | 0 | 35*
CCc1ccc(NC(=O)c2cc(-c3ccco3)on2)cc1 | -4 | -16 | -1 | 0 | 53*
CCc1ccccc1OCCCCN1CCCC1 | -38 | 46* | -6 | 2 | -18
CCCCNC(=O)c1cccc(NC(=O)c2nsc3ccccc23)c1 | · | · | · | -2 | 0
COc1ccccc1NC(=O)N1CCCC1C(=O)Nc1nnc(C(C)C)s1 (stereo unspecified) | 1 | 15 | -4 | -1 | 7
Cc1cccc(C)c1OCC(=O)NNC(=O)CCNC(=O)c1ccc(Br)cc1 | 64* | -3 | -5 | 0 | 0
COC(=O)C1=C(C(=O)c2ccc(C)cc2)C(c2ccc(O)c(OC)c2)n2nnnc2N1 (stereo unspecified) | 15 | 15 | -3 | 1 | -3
CCN(CC)CCN(C(=O)c1ccc2c(c1)CCCC2)c1nc2c(C)cccc2s1 | -16 | 60* | 7 | 1 | -14
O=C(Cn1c(=O)c(CNc2ccccc2)cc2cc3c(cc21)OCCO3)Nc1ccccc1Cl | · | · | · | 1 | -6
CC1CN(C(=O)CCC(=O)Nc2cc(F)ccc2F)c2ccccc2S1 (stereo unspecified) | · | · | · | · | -8
SMILES | D2 PAM-1 | D2 antag | D2 ag-1 | D2 ag-2 | D2 PAM-2
O=C(O)c1cc(-c2ccccc2)nc2ccccc12 | -4 | 40*! | -7 | -1 | 0
O=C(CSCC(=O)Nc1cccc2ccccc12)Nc1cccc2ccccc12 | -6 | · | 1 | · | ·
COc1cc2c(C)nc(C)c(C#N)c2cc1OC | -3 | 4 | 1 | 1 | 39*
CC(C)Cc1nnc(NC(=O)c2cc(-c3ccccc3)nc3ccccc23)s1 | -5 | 7 | -2 | 1 | 30*
NC(=O)c1nn(CC(=O)Nc2cccc(S(=O)(=O)N3CCCCCC3)c2)c(=O)c2ccccc12 | -4 | -9 | 9 | 1 | 21
CCCCCC(=O)Nc1ccc(C(=O)COC(=O)CN2C(=O)NC3(CCCC3)C2=O)cc1 | -10 | -1 | -6 | 0 | -4
CCCCC(=O)N(Cc1nc2sc(C)c(C)c2c(=O)[nH]1)C1CCCC1 | -8 | 1 | -4 | 1 | 9
